In assay [1] the target is Glucocorticoid receptor (Homo sapiens) (UniProt P04150). Briefly: ATG_GR_TRANS: Attagene TRANS-FACTORIAL HepG2 Assay for human Glucocorticoid Receptor (GR) (AID 2282978).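 Further: activators score as hits since higher reporter transcript over DMSO is fitted.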 The following applies: HepG2 Attagene TRANS GR reporter, mRNA transcription. The essentials:
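Multiplexed TRANS reporter system, HepG2; 24 h exposure; RNA → oligo(dT) RT → reporter-specific PCR → 6-FAM primer extension → HpaI cut → CE fluorescence. Gain-of-signal vs DMSO.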

In assay [2] the target is Oxysterols receptor LXR-alpha (Homo sapiens) (UniProt Q13133). The assay is described as follows: ATG_LXRa_TRANS: Attagene TRANS-FACTORIAL HepG2 Assay for human Liver X Receptor alpha (LXRa) (AID 2282980). The following applies: HepG2 Attagene TRANS reporter, LXRa transactivation. In outline: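 Transient HepG2 transfectants, 24 h dosing, RT-PCR/CE mRNA reporter quantitation; gain-of-signal vs DMSO.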

Assay [3] concerns the target Oxysterols receptor LXR-beta (Homo sapiens) (UniProt P55055). Briefly: ATG_LXRb_TRANS: Attagene TRANS-FACTORIAL HepG2 Assay for human Liver X Receptor beta (LXRb) (AID 2282981). The settings on record: HepG2 Attagene TRANS GAL4-LXRb reporter, mRNA. In outline: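 After 24 h of chemical treatment, transfected HepG2 cells yield total RNA; reporter cDNA is PCR-amplified, FAM-labelled, HpaI-cut and run on capillary electrophoresis. Signal reflects chimeric LXRb-Gal4 activity on GAL4-UAS reporters.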

The target of assay [4] is Hepatocyte nuclear factor 4-alpha (Homo sapiens) (UniProt P41235). The assay is described as follows: ATG_HNF4a_TRANS: Attagene TRANS-FACTORIAL HepG2 Assay for human Hepatocyte Nuclear Factor 4 alpha (HNF4a) (AID 2282982). The following applies: HepG2 HNF4a transactivation reporter, mRNA readout. In outline: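 Multiplexed reporter assay: transfected HepG2, 24 h exposure, total RNA → oligo(dT) RT → PCR → 6-FAM extension → HpaI digest → CE fluorescence. DMSO = negative control.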

Assay [5] is described as follows: ATG_M_32_TRANS: Attagene TRANS-FACTORIAL HepG2 Assay for M32 Transcription Factor (Internal Marker) (AID 2282984).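 Further: transcript level of a background control reporter unit measured by RT-PCR and capillary electrophoresis.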 The following applies: HepG2 Attagene TRANS M32 internal marker reporter. The essentials: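 Cell-based TRANS-format assay in HepG2: exogenous chimeric GAL4 reporter units transiently expressed, compounds applied 24 h. Reporter mRNA detected by RT-PCR plus capillary electrophoresis; this readout is an internal background marker.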

Assay [6] has as its target Transcriptional activator Myb (Homo sapiens) (UniProt P10242). The assay is described as follows: ATG_Myb_CIS: Attagene CIS-FACTORIAL HepG2 Assay for human Myeloblastosis (Myb) Proto-Oncogene Transcription Factor (AID 2282986; active means hit-call score of the fitted dose curve at least 0.9, where 1 is the maximum; inactive means score below 0.9). The settings on record: HepG2 Attagene CIS-FACTORIAL Myb reporter transcription; actives raise or lower the signal. The essentials:
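Endogenous transcription factor activity at a Myb-responsive cis element is reported in human liver HepG2 cells after 24 h chemical treatment. Reporter mRNA is detected by RT-PCR and capillary electrophoresis fluorescence, with DMSO as baseline.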

Assay [7] can be described thus: ATG_M_06_TRANS: Attagene TRANS-FACTORIAL HepG2 Assay for M06 Transcription Factor (Internal Marker) (AID 2282983).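 Further: reporter transcript level by RT-PCR then capillary electrophoresis fluorescence.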 The settings on record: HepG2 Attagene TRANS M06 internal marker reporter. The essentials: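 Human liver HepG2 cells bearing transiently transfected chimeric NR-GAL4 reporter units were treated with chemicals for 24 h. Total RNA was reverse-transcribed, reporter sequences amplified and labelled, then quantified by capillary electrophoresis. Activity was fitted upward relative to DMSO.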

The target in assay [8] is Nuclear receptor subfamily 4 group A member 2 (Homo sapiens) (UniProt P43354). The assay is described as follows: ATG_NURR1_TRANS: Attagene TRANS-FACTORIAL HepG2 Assay for human Nuclear Receptor Related Protein 1 (NURR1) (AID 2282985). The following applies: HepG2 Attagene TRANS reporter, mRNA readout. In outline:
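Measures transcriptional activation by an exogenous NR-Gal4 chimera in transfected HepG2 liver cells. After 24 h, reporter RNA is reverse-transcribed, amplified and resolved by capillary electrophoresis; DMSO defines baseline.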

Assay [9] deals with Estrogen-related receptor gamma (Homo sapiens) (UniProt P62508). Briefly: ATG_ERRg_TRANS: Attagene TRANS-FACTORIAL HepG2 Assay for human Estrogen-Related Receptor gamma (ERRg) (AID 2282977).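 Further: hits increase reporter signal over DMSO so potencies reflect activators.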 The following applies: HepG2 Attagene TRANS reporter, ERRg transactivation. The essentials:
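Exogenous NR-Gal4 chimera activity was assessed in HepG2 cells bearing transfected GAL4-UAS reporters. After 24 h dosing, total RNA underwent RT-PCR, fluorescent primer extension and HpaI digestion before capillary electrophoresis, with gain of signal scored against DMSO.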

Assay [10] addresses Bile acid receptor (Homo sapiens) (UniProt Q96RI1). The assay is described as follows: ATG_FXR_TRANS: Attagene TRANS-FACTORIAL HepG2 Assay for Farnesoid X Receptor (FXR) (AID 2282979).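 Further: hits raise reporter mRNA above DMSO so AC50 marks FXR activation.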 The following applies: HepG2 Attagene TRANS FXR-GAL4 reporter transcription. The essentials: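 Chimeric FXR-GAL4 activity in transiently transfected human HepG2 liver cells is scored as induction of reporter mRNA after 24 h of dosing. Detection uses RT-PCR with fluorescent labelling and capillary electrophoresis, with DMSO serving as baseline.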

Structures are written as SMILES. Results filed as inconclusive are left out. The source made the active and inactive calls. How the source made its calls, unless noted: active means hit-call score of the fitted dose curve at least 0.9, where 1 is the maximum; inconclusive means response in the unintended direction; inactive means score below 0.9.

Chain of Bile acid receptor (Homo sapiens) (Q96RI1 whole entry, looked up, the tested form may be a part): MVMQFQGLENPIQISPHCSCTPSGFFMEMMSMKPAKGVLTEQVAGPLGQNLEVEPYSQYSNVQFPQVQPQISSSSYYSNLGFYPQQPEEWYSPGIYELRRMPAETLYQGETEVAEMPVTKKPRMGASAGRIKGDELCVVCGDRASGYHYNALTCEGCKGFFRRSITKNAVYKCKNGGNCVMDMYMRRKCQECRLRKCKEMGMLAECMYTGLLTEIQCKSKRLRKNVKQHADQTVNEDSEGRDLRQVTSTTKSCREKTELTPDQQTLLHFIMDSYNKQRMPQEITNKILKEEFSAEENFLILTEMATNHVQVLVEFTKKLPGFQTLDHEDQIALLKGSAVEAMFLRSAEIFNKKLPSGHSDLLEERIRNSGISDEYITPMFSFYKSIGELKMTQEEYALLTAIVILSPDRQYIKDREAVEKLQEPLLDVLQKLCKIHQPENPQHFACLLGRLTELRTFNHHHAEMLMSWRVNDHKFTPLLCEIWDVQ
Chain of Glucocorticoid receptor (Homo sapiens) (P04150 whole entry, looked up): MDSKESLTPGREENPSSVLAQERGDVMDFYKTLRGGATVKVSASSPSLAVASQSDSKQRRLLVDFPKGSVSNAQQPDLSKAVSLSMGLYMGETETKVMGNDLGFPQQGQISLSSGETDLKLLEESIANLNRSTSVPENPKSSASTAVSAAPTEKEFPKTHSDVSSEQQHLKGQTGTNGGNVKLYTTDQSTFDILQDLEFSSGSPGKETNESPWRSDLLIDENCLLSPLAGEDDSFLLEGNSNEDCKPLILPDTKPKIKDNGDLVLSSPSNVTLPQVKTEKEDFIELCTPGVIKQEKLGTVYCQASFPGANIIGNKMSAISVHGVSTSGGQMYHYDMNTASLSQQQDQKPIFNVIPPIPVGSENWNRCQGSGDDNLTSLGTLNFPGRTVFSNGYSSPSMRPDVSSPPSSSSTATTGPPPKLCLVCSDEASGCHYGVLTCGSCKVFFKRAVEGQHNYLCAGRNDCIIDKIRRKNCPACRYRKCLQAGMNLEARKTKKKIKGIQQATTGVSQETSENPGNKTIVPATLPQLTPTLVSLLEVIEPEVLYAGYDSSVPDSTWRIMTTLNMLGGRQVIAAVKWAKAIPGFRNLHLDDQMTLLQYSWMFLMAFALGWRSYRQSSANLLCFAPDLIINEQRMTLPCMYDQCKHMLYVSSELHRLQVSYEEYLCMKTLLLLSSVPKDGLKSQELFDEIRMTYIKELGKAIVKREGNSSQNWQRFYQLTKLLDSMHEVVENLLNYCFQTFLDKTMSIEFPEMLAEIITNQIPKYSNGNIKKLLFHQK
Chain of Nuclear receptor subfamily 4 group A member 2 (Homo sapiens) (P43354 whole entry, looked up, the tested form may be a part): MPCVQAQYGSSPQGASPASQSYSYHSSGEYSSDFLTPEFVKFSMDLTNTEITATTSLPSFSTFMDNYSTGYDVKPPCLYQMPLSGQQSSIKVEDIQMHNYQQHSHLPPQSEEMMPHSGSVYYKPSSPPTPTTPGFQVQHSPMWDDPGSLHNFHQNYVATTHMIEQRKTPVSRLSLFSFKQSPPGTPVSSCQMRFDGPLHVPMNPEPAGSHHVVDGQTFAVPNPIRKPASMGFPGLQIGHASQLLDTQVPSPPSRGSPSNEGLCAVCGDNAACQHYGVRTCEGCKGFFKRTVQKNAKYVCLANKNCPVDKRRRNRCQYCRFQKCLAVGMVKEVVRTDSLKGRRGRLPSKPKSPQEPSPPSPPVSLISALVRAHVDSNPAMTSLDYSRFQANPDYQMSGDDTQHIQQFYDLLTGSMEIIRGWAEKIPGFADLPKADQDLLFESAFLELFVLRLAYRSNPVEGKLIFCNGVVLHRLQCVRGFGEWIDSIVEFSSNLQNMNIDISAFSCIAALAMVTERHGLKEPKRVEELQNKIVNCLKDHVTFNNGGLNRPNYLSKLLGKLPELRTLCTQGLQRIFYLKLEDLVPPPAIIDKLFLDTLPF
Chain of Hepatocyte nuclear factor 4-alpha (Homo sapiens) (P41235 whole entry, looked up): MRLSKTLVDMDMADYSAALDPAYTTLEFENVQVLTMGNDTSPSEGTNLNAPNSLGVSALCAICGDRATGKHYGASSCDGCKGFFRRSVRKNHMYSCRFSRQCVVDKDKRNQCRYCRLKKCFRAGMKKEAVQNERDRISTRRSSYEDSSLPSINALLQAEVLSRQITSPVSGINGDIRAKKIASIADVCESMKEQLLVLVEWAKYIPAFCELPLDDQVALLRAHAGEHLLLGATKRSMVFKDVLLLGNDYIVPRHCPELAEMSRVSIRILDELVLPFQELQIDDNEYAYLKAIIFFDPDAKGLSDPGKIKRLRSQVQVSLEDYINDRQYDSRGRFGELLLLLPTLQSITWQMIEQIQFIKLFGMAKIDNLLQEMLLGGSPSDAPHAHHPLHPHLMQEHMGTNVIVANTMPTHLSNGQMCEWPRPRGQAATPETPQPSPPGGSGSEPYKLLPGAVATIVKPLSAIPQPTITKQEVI
Chain of Transcriptional activator Myb (Homo sapiens) (P10242 whole entry, looked up): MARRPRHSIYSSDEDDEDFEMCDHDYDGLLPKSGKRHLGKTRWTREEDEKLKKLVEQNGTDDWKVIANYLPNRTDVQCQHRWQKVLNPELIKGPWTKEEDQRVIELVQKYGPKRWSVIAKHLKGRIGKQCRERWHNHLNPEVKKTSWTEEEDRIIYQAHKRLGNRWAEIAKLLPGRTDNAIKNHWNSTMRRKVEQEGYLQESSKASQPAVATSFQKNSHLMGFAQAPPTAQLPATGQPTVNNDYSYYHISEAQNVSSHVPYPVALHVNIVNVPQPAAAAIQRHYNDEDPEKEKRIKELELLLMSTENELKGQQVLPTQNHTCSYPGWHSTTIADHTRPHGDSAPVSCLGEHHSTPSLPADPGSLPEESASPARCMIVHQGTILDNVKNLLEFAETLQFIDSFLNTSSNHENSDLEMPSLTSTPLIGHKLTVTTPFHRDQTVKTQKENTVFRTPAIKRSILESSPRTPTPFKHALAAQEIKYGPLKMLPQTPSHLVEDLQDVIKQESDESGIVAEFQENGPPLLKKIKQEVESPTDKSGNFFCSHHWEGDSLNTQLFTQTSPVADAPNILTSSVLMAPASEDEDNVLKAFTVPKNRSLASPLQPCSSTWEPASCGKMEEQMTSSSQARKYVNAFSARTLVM
Chain of Estrogen-related receptor gamma (Homo sapiens) (P62508 whole entry, looked up, the tested form may be a part): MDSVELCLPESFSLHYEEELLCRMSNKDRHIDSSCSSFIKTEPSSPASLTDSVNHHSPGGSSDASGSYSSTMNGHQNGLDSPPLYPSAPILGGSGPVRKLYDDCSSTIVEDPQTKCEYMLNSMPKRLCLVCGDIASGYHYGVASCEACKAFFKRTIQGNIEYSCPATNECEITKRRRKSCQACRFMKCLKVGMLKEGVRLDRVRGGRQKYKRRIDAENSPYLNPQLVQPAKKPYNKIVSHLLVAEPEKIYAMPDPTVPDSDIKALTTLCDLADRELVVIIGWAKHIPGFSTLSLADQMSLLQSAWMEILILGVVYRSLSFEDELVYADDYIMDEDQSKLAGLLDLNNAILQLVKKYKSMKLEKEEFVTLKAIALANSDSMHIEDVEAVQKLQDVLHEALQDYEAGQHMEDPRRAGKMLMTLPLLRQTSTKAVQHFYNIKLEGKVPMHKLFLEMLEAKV
Chain of Oxysterols receptor LXR-beta (Homo sapiens) (P55055 whole entry, looked up, the tested form may be a part): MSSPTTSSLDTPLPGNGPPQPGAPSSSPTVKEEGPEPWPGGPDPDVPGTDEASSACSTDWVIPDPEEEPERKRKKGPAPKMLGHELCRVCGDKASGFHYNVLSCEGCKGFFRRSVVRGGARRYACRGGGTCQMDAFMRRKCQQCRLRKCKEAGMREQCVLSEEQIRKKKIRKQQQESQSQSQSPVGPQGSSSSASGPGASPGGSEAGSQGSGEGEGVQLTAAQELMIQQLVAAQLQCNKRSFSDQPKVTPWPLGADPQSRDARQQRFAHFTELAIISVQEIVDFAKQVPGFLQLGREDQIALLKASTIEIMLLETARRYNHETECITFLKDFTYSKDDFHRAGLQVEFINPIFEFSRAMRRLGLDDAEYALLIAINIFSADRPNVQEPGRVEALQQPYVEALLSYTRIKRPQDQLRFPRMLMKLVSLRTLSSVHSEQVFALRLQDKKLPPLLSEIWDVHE
Chain of Oxysterols receptor LXR-alpha (Homo sapiens) (Q13133 whole entry, looked up): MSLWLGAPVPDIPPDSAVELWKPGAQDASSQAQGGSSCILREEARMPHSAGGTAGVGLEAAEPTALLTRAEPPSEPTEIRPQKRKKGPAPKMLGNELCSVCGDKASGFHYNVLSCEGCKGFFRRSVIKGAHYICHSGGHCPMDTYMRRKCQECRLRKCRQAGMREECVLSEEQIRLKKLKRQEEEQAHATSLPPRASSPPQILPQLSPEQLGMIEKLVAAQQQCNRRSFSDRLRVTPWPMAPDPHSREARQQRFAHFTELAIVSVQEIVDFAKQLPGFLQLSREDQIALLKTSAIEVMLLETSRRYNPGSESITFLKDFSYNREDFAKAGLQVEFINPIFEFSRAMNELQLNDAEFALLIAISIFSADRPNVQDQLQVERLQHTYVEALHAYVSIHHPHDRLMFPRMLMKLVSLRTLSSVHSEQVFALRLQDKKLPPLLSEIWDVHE

Take `CNC(=O)ON=C(C)SC`: the compound was called inactive in assay [1], in assay [2], in assay [3], in assay [4], in assay [5] and in assay [6].
Turning to `CSC1=N[C@@](C)(c2ccccc2)C(=O)N1Nc1ccccc1`, the outcome in assay [1], in assay [2], in [3], in [4], in assay [7] and in assay [5] was inactive. In addition, the outcome in assay [8] and in [6] was inactive.
Take `COc1ccc(C(=CC(=O)N2CCOCC2)c2ccc(Cl)cc2)cc1OC`: the result in [9], in assay [10], in assay [2], in assay [3], in assay [4] and in assay [7] was inactive. The compound was classed as inactive in [6].
In the case of `Nc1c(Cl)cc([N+](=O)[O-])cc1Cl`, the outcome in assay [9], in assay [10], in assay [2], in assay [3], in assay [4] and in [7] was inactive. For the same compound, the outcome in assay [5] and in assay [6] was inactive.
As for `CCC(=NOC/C=C/Cl)C1=C(O)CC(C2CCOCC2)CC1=O` (stereo not given), the call in assay [9], in [1], in assay [2], in assay [3], in [4] and in assay [5] was inactive. In assay [6], the result was inactive.
For the compound `COP(=O)(OC)OC(Br)C(Cl)(Cl)Br` (stereo not given), the compound was classed as inactive in assay [1], in assay [10], in assay [3], in assay [4] and in [6].
As for `C=C(C)[C@H]1Cc2c(ccc3c2O[C@@H]2COc4cc(OC)c(OC)cc4[C@@H]2C3=O)O1`, the call in [9], in assay [2], in assay [3], in assay [4], in assay [7] and in [6] was inactive.
In the case of `COc1cccc(C(=O)NN(C(=O)c2cc(C)cc(C)c2)C(C)(C)C)c1C`, the result in assay [9], in [10], in [7] and in assay [6] was inactive.
Regarding `CCCCN(CC)c1c([N+](=O)[O-])cc(C(F)(F)F)cc1[N+](=O)[O-]`, the call in [9], in [1], in assay [2], in assay [7], in [5] and in assay [8] was inactive. Further, in [6], the compound was called inactive.
Turning to `COP(=O)(NC(C)=O)SC` (stereo not given), the compound was called inactive in assay [1], in [2], in [3], in [4], in assay [7] and in [6].
For the compound `CCNc1nc(Cl)nc(NC(C)(C)C#N)n1`, the outcome in assay [1], in assay [2], in assay [3], in assay [4], in [5] and in [8] was inactive. In addition, the compound was called inactive in assay [6].
As usually defined, the AC50 is the concentration at which the activity in the assay is half-maximal. `CCOP(=S)(Oc1cnc(C(C)(C)C)nc1)OC(C)C` (stereo not given): the result in assay [9], in [1], in assay [4], in [7] and in [6] was inactive. The concentration at half-maximal activity (AC50) in assay [2] is 9.2 µM (active); in assay [3] it was 11.1 µM (active).
With `CCOP(=S)(OCC)Oc1ccc2c(C)c(Cl)c(=O)oc2c1`, the call in assay [9], in assay [1], in assay [2], in assay [3], in assay [7] and in [5] was inactive. The compound was classed as inactive in assay [8] and in assay [6].
On to `CNC(=O)ON=C(SC)C(=O)N(C)C`, for which the compound was called inactive in assay [9], in assay [3], in assay [4] and in assay [6].
Turning to `CC1(C(=O)Nc2ccc(O)c(Cl)c2Cl)CCCCC1`, the outcome in [9], in assay [3], in assay [4], in assay [7], in assay [8] and in assay [6] was inactive. In addition, the AC50 in [2] is 50 µM (active).
As for `CCCCOC(=O)[C@@H](C)Oc1ccc(Oc2ccc(C#N)cc2F)cc1`, the call in assay [9], in assay [1], in assay [2], in [3], in assay [5] and in [6] was inactive.
With `CC(COc1ccc(Oc2ccccc2)cc1)Oc1ccccn1` (stereo not given), the compound was called inactive in assay [9], in [2], in assay [3], in assay [4], in assay [5] and in assay [8]. In [6], the call was inactive.
